# Measured values as given in PubChem BioAssay (Tox21).
# A number with no mark means an inactive call. Calls of active or inactive are those of the source. Calls follow the shape of the dose curve; as a rule, active = well fitted curve in the direction sought with a large enough effect in the repeat runs; inconclusive = weak or mixed curves; inactive = flat fitted curve, though single readings scatter.
# Assay: qHTS assay to test for compound auto fluorescence at 460 nm (blue) in HEK293 cell free culture (AID 720681)
# Details: cell-free medium, autofluorescence 405/460 nm (blue); series mostly up to 46 µM; fluorescence, % of fluorescent control: at the top concentration
# From the text: U.S. Tox21 Program National Center for Advancing Translational Sciences [NCATS] NIH Chemical Genomics Center [NCGC] U.S. Environmental Protection Agency [EPA] National Institutes of Environmental Health Sciences [NIEHS] National Toxicology Program [NTP] U.S. Food and Drug Administration [FDA] Tox21 Assay Overview: Compound auto fluorescence often interferes with screening of the compound library against various biological targets and signaling pathways. Some of these compounds may have fluorophoric properties. Such properties may interfere with the assay outputs resulting in false positives and/or negatives. To decrease such complications and ensure the compound activities are relevant in terms of biological response, the Tox21 10K compound library was screened for auto fluorescence. From the fluorophores used as reporter signals in our screening assays, the auto fluorescence equivalencies of compounds against three fluorophores have been evaluated: Triamterene, Fluorescein and Rose Bengal sodium for blue, green and red fluorescence, respectively. The fluorescence intensities were measured using Excitation/Emission wavelengths at 405/460nm, 485/535nm and 540/590nm for blue, green and red labels, respectively. This assay includes the blue fluorescence data.
# Tox21 Assay Protocol Summary: 5 uL of culture medium (DMEM containing 10% FBS) per well was dispensed into black wall/clear bottom 1536-well plates using a Multidrop Combi Dispenser (ThermoFisher Scientific, Waltham, MA). After 23 nL compound or DMSO vehicle was transferred into assay plate by a pintool work station (Kalypsys, San Diego, CA), fluorescence intensities in the assay plates were measured by an Envision (PerkinElmer, Shelton, CT) plate reader using three labels for measuring blue, green and red fluorescence at […] 460, 535 and 590nm respectively.
# % is scaled to controls: 0 for no effect and ±100 for the full control effect.
Compound,outcome,"fluorescence, % of fluorescent control"
CC(C)(c1ccc(O)cc1)c1ccc(O)cc1,inactive,
CC(C)(C)c1ccc(O)c(O)c1,inactive,
O=c1n(CCO)c(=O)n(CCO)c(=O)n1CCO,inactive,
CC(C)OC(=O)c1ccccc1,,0.115% [at 95.7 µM]
Cc1c(NC(C)C)c(=O)n(-c2ccccc2)n1C,,-0.0069%
CS(=O)(=O)O,,-0.058% [at 91.3 µM]
CN1CC(=O)NC1=N,,-0.137%
C[C@H]1C[C@@H](O)CC(C)(C)C1,,-0.0131% [at 91.3 µM]
NCCc1cnc[nH]1,,-0.0015%
COC(=O)[C@@H](N)Cc1ccc(O)c(O)c1,,2.31%
O=Cc1cccc([N+](=O)[O-])c1,,-0.0063% [at 91.3 µM]
CCOC(=O)[C@H](CCc1ccccc1)N[C@@H](C)C(=O)N1[C@H](C(=O)O)C[C@@H]2CCC[C@@H]21,,-0.0676%
OC1CCCCC1c1ccccc1 (stereo not given),,-0.0669% [at 91.3 µM]
O=S(O)CO,inactive,
Cc1ccc(Cl)cc1Cl,,-0.0428% [at 91.3 µM]
C/C=C(\C)C#N,,-0.0457% [at 91.3 µM]
Brc1c(NC2=NCCN2)ccc2nccnc12,,0.117%
C=COCC1CCC(CO)CC1 (stereo not given),,-0.0644% [at 91.3 µM]
O=C1CCCCCCCCCCCN1,inactive,
O=C1OC(=O)C2CCCCC12 (stereo not given),,-0.102% [at 91.3 µM]

Compound,outcome,"fluorescence, % of fluorescent control"
CC(=O)c1ccccc1O,,-0.0353% [at 91.3 µM]
O=C(O)CCCl,,-0.0002% [at 95.7 µM]
N[C@@H](C(=O)N[C@@H]1C(=O)N2C(C(=O)O)=C(Cl)CS[C@H]12)c1ccccc1,,4.75%
C1CN(CCOCCN2CCOCC2)CCO1,,0.0651% [at 91.3 µM]
CCC(C)S (stereo not given),,0.0638% [at 3.72 µM]
CCCCCCCCS(=O)(=O)Cl,,-0.0316% [at 91.3 µM]
O=C[C@H](O)[C@@H](O)[C@H](O)[C@H](O)CO,inactive,
CCC(=O)OC(C)c1ccccc1 (stereo not given),,-0.176% [at 91.3 µM]
CC[N+](C)(C)c1cccc(O)c1,,0.0126% [at 18.6 µM]
NS(=O)(=O)c1ccc(C(=O)O)cc1,,0.09%
c1ccc(CC2=NCCN2)cc1,,-0.134% [at 18.6 µM]
Cc1[nH]c(=O)c(C#N)cc1-c1ccc2nccn2c1,,0.0752%
C[C@@H]1CCN(C(=O)[C@H](CCCN=C(N)N)NS(=O)(=O)c2cccc3c2NC[C@H](C)C3)[C@@H](C(=O)O)C1,,0.132%
CCCCCCOC(=O)CCCCC(=O)OCCCCCC,,-0.0606% [at 91.3 µM]
CC(=O)N(CC(O)CO)c1c(I)c(C(=O)NCCO)c(I)c(C(=O)NCC(O)CO)c1I (stereo not given),,-0.0253%
N[C@H]1CN(c2c(F)cc3c(=O)c(C(=O)O)cn(C4C[C@H]4F)c3c2Cl)CC12CC2 (stereo not given in full),,-0.0307%
OC(CCN1CCCCC1)(c1ccccc1)C1CC2C=CC1C2 (stereo not given),inactive,
CCO[Si](CCC1CCC2OC2C1)(OCC)OCC (stereo not given),,0.127% [at 91.3 µM]
O=C(O)c1ccccc1OP(=O)(O)O,,-0.323%
CN1CCCC1,,-0.0042% [at 91.3 µM]
